According to PubChem BioAssay AID1851 (National Center for Advancing Translational Sciences (NCATS), 2009):
Among all 16,000 compounds or so, about 5,800 (36%) were called active. Another 23% or so got no clear call; they are omitted. The list shows a part of the results. Values without a mark were called inactive. Calls come from the whole dose curve; as a rule, active = well fitted curve in the direction sought with a large enough effect; inconclusive = small, poorly fitted or top-dose-only effect, or effect the other way; inactive = no such curve, though single readings can be large or run the other way. Square brackets hold non-standard residues; d marks the D form. Peptide text beside a SMILES is read from it.
% is set by controls: 0 for no effect and ±100 for the full control effect.

Each molecule was assayed against Cytochrome P450 2C19 (Homo sapiens) (UniProt P33261) (assay: Cytochrome panel assay with activity outcomes). Details: recombinant CYP, pro-luciferin dealkylation, luminescence, p450-cyp2c19; series mostly up to 57.1 µM.
Sequence of Cytochrome P450 2C19 (Homo sapiens) (P33261 whole entry, looked up): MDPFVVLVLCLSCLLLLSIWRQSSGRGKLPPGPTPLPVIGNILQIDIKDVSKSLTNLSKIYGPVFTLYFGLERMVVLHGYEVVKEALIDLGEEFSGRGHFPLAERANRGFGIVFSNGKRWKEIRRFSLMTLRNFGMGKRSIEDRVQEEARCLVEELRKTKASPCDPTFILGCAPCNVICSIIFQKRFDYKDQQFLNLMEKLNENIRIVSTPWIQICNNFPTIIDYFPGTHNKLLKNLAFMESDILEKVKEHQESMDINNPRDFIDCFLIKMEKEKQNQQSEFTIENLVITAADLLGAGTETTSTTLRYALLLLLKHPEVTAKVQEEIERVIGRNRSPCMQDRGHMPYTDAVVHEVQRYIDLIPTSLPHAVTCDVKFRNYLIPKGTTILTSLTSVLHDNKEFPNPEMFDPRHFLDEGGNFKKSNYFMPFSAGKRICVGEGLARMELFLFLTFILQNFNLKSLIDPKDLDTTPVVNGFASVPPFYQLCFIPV
In the case of `Cc1ccc(-n2c(C)cc(C(=S)N3CCOCC3)c2C)cc1C`, the AC50 is reported as 0.891 µM (active). In the case of `Cc1ccccc1Cn1cc(NC(=O)CSc2nc3c(c(C(F)(F)F)n2)CCc2ccccc2-3)cn1`, the AC50 is reported as 3.98 µM (active). For `COC(=O)[C@@H]1C[C@H]1[C@@H](NC(=O)c1cnccn1)c1ccccc1`, the AC50 was “inactive”. For `COc1ccc(S(N)(=O)=O)cc1C(=O)NCCCN1CCN(c2ccc(C)cc2)CC1`, the AC50 was “inactive”. `CCN(CC)CCNC(=O)c1cc(S(C)(=O)=O)ccc1OC` was tested, and the AC50 was “inactive”. For `Cc1cc(=O)c2ccccc2[nH]1`, the AC50 was “inactive”. For `COC(=O)c1nn(-c2ccc(OC)cc2)c(=O)cc1Oc1cccc(Cl)c1`, the AC50 was 14.1 µM (active). `Cc1ccc(OCC(=O)N2CCN(c3ccc([N+](=O)[O-])c(N4CCOCC4)c3)CC2)cc1` was tested, and the AC50 was 14.1 µM (active). With `CSC1(SC2=NCCN2)SC2(NCCN2)S1` the AC50 was 1.58 µM (active). In the case of `COc1cccc(C(C(=O)Nc2ccc(F)cc2)N(C(=O)Cn2nnc3ccccc32)C2CC2)c1` (configuration not stated), the AC50 is reported as 20 µM (active). In the case of `COc1ccccc1-c1cc(Nc2ccc(F)cc2)ncn1`, the AC50 is reported as 7.94 µM (active). For `CN(C)C(=O)c1ccc(-c2ccc3ncnc(N(C)C)c3c2)cc1`, the AC50 was “inactive”. For `O=c1c(-c2nc3ccccc3s2)cccn1Cc1ccccc1`, the AC50 was 2 µM (active). For `CCOCCCN1C(=O)CN(C2CCCCC2)C(=O)C1c1ccc(OCC)c(OC)c1` (configuration not stated), the AC50 was “inactive”. `CCC[C@@H]1C[C@@]1(CCC)C(NS(=O)(=O)c1cccc2cccnc12)c1ccc(Cl)cc1` (some centres not stated) was tested, and the AC50 was 3.16 µM (active). For `CCNC(=O)c1ccc(-n2nc(C)cc2-c2ccccc2)cc1`, the AC50 was 11.2 µM (active). In the case of `O=C(NCc1ccc2c(c1)OCO2)C1CC(c2cccc(Br)c2)=NO1` (configuration not stated), the AC50 is reported as 11.2 µM (active). With `O=C(CSc1ccc(Cl)cc1)Nc1cccc(-c2nc3ncccc3o2)c1` the AC50 was 8.91 µM (active). In the case of `O=C(CSc1nnc(-c2ccncc2)n1Cc1ccccc1)Nc1nccs1`, the AC50 is reported as 1.78 µM (active). In the case of `COCCn1c(=O)c(-c2ccccc2)nc2cnc(Nc3ccccc3)nc21`, the AC50 is reported as “inactive”. In the case of `COC(=O)N1CCC2(CCN(C(=O)NC(C)C)CC2)CC1`, the AC50 is reported as “inactive”. `COc1ccc(CNn2c(C)nc3ccccc3c2=O)cc1` was tested, and the AC50 was 0.316 µM (active). For `O=C(O)Cc1cc(I)c(Oc2ccc(O)c(I)c2)c(I)c1`, the AC50 was “inactive”. For `CCC(CC)c1nnc(NC(=O)c2cccc(S(=O)(=O)N3CCc4ccccc43)c2)s1`, the AC50 was 7.94 µM (active). With `Cc1ccc(C(=O)N/N=C\c2cccn2C)cn1` the AC50 was “inactive”. For `Cn1ncc2c(Nc3cccc(C(=O)O)c3)ncnc21`, the AC50 was “inactive”. `Fc1ccc(NC(=S)NCCc2ccccc2)c(F)c1F` was tested, and the AC50 was 0.355 µM (active). In the case of `CC(C)CN(CC#N)CC(C)C`, the activity, negative = inhibition is reported as 2.34% [at 11.4 µM]. `CSc1ccc(NC(=O)NCCCN2CCN(c3ccccc3F)CC2)cc1` was tested, and the AC50 was 15.8 µM (active). With `COc1ccc(-n2c(=O)c(C)nc3cncnc32)cc1` the AC50 was “inactive”. With `CNc1cc(CSC)nc(SCc2ccc(Cl)c(Cl)c2)n1` the AC50 was 0.794 µM (active). `N[C@H](CO)C(=O)NCC(=O)O` (H-[dS]-Gly-OH) was tested, and the activity, negative = inhibition was 19% [at 11.4 µM]. `CCN(CC)c1ccc(NC(=O)CN2CCN(c3ccccc3F)CC2)cc1` was tested, and the AC50 was 14.1 µM (active). With `COc1ccc(NC(=O)N2CC[C@@]3(CCCN(C(=O)c4cccc(F)c4)C3)C2)cc1` the AC50 was “inactive”. `CCOc1[nH]n(-c2ccccc2)c(=O)c1C=Nc1ccc(Cl)cc1` was tested, and the AC50 was 8.91 µM (active). `Cc1nnc(-c2cnn(-c3ccccc3)c2N)n1Cc1ccccc1` was tested, and the AC50 was “inactive”. `CCCCCC(=O)Nc1cccc(-c2nc3ncccc3o2)c1` was tested, and the AC50 was 14.1 µM (active). In the case of `CC[N+](CC)(CC(=O)Nc1c(C)cccc1C)Cc1ccccc1`, the activity, negative = inhibition is reported as -31% [at 25.6 µM]. `CS(=O)(=O)N(CC(=O)Nc1cccc(F)c1)c1cccc([N+](=O)[O-])c1` was tested, and the AC50 was 7.94 µM (active). In the case of `O=C(c1[nH]o[n+](=O)c1C(=O)c1csc2ccccc12)c1csc2ccccc12`, the AC50 is reported as 1 µM (active). `CCOC(=O)C(=CNc1ncccc1C)C(=O)OCC` was tested, and the AC50 was 0.891 µM (active). `CCCCCCc1c(C[C@H](N)C(=O)O)o[nH]c1=O` was tested, and the AC50 was “inactive”.
